Compound activity as filed in PubChem.
Hits are enriched below; roughly 4.5% of the tested compounds scored in any of these assays.
hgDAF-12 ag – activates the H. glycines DAF-12 receptor ligand-binding domain; HEK293 GAL4-hgDAF12 UAS-luciferase reporter, agonist luminescence; normalized to butyrate control; activation, % at 6.8 µM; 1.8% of 370,000 active; AID 687014;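 active means activation above a cutoff set at the mean of all screened compounds plus 3 SD, cut at about 10% in these data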;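 further: 0% = DMSO wells and 100% = sodium butyrate wells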
DAX1 inh-1 – DAX1 (NR0B1) inhibition, primary screen | HEK293T StAR-luciferase reporter, SF-1/DAX-1 repression relief | inhibition, % at 6.8 µM | 1.1% of 370,000 active;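 active means inhibition above the mean over all tested compounds plus 3 SD, cut at about 3.6% in these data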;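 further: 0% = DAX-1 cells with DMSO and 100% = cells lacking DAX-1 with DMSO; higher inhibition means more luminescence from relief of DAX-1 repression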
DAX1 inh-2 – NR0B1 (DAX1) inhibition; 0.99% of 340,000 active; inhibition, % at 6.75 µM; AID 504766; P51843; HEK293 Gal4-DAX1 luciferase reporter, luminescence;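 active means inhibition above the mean over all tested compounds plus 3 SD, cut at about 4.2% in these data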;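 further: 0% = DAX1-transfected cells with DMSO and 100% = empty-vector control cells with DMSO; inhibition shows as a rise in luminescence from relieved DAX1 repression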
Target sequence (P51843 207-470 limits assumed): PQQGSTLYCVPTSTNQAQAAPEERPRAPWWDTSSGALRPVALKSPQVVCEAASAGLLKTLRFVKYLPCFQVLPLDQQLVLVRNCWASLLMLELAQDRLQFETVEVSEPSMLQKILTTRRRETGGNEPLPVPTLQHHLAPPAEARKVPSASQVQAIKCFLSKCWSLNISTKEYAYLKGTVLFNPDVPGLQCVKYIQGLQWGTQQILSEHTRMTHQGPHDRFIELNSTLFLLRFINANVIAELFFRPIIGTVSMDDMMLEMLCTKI
GAA850 FXN act – increases GAA850 frataxin promoter reporter activity. HEK293 lucGAA850 FXN promoter luciferase reporter, 24 h; percent of 10 µM SAHA response. activation, % at 6 µM. 0.56% of 360,000 active. AID 540364;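 active means activation above the average of all compounds screened plus 3 SD, cutoff fixed separately per campaign, cut at about 7.5% in these data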;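 further: 0% = DMSO wells and 100% = 10 µM SAHA wells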
hcDAF-12 act – activates DAF-12 receptor from parasite H. contortus; HEK293 hcDAF-12 lit1-tk-luc reporter, luminescence; 0% DMSO, 100% Δ7-dafachronic acid; activation, % at 6.8 µM; 1.4% of 370,000 active;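 active means activation above the mean of all tested compounds plus 3 SD, cut at about 5.5% in these data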;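 further: 100% = response to 3 µM Δ7-dafachronic acid high control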
ssDAF12 agonist – activates DAF-12 receptor from parasite S. stercoralis; AID 652126; activation, % at 6.8 µM; HEK293 ssDAF-12/GRIP1 lit1-tk-luc reporter, luminescence; % of 3 µM dafachronic acid response; 1% of 370,000 active;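 active means activation above the mean over all tested compounds plus 3 SD, cut at about 0.9% in these data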;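 further: 0% = DMSO-only wells and 100% = 3 µM delta7-dafachronic acid wells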
hgDAF12 conf – hgDAF-12 agonism, confirmation assay | shares compounds with hgDAF-12 ag | HEK293 GAL4-hgDAF12 luciferase reporter, agonist mode; percent of butyrate response | activation, % at 6.8 µM | 80% of 3,300 active;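 active means mean activation over triplicate wells above the hit cutoff derived from the earlier primary screen, cut at about 11% in these data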;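 further: 0% = DMSO low control and 100% = 2 mM sodium butyrate high control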
LXR ag 2 – LXR-beta agonism as DAF-12 counter-screen; shares compounds with hgDAF-12 ag; HEK293 Gal4-LXR luciferase reporter, 24 h; activation, % at 6.8 µM; 3,300 tested, under 10 active;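 active means mean activation of the triplicate above a set limit carried over from the primary screen, none filed active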
Target sequence (P55055 whole entry, looked up, the tested form may be a part): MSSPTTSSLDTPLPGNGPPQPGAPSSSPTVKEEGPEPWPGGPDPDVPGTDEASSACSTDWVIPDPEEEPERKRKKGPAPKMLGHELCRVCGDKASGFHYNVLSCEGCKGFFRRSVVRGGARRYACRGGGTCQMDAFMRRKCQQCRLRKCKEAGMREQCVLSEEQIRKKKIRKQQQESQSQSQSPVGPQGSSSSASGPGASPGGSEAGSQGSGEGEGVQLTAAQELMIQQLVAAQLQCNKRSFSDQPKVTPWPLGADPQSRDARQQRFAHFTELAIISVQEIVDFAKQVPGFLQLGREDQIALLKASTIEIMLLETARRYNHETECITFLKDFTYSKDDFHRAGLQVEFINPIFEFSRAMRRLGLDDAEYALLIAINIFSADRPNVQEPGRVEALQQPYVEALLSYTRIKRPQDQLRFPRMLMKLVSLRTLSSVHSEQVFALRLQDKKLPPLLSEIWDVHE
An asterisk follows results filed as active; nt = not tested or not shown.

SMILES | hgDAF-12 ag | DAX1 inh-1 | DAX1 inh-2 | GAA850 FXN act | hcDAF-12 act | ssDAF12 agonist | hgDAF12 conf | LXR ag 2
C=CCN1C(=O)[C@@H](CC(=O)NCc2ccc(C)o2)[C@]2(C(=O)OCC)CCCCC/C=C/12 | -0.3 | -0.1 | nt | nt | -0.4 | -1.5 | nt | nt
CC(=O)c1cccc(NC(=O)c2ccc(-c3ccccc3[N+](=O)[O-])o2)c1 | 14.5* | 2.5 | 2.3 | 5.1 | 0.8 | -0.5 | 12.6* | 0.6
O=C(O)CCc1nc(-c2cccs2)no1 | 1.2 | -0.1 | -0.3 | 3.1 | 0.5 | -0.3 | nt | nt
CCCC12CN3CCN(CC(C3)/C1=N\NC(=O)c1ccc(F)cc1)C2 | 13.3* | 0.6 | 0.0 | 3.0 | -0.2 | -0.8 | 1.8 | 0.2
Cc1ccc2nc(-c3ccc(NC(=O)COCC(=O)O)cc3)sc2c1 | 16.0* | 3.0 | 3.2 | 2.5 | 4.5 | 0.3 | 10.7* | 0.5
COc1ccc(Br)cc1S(=O)(=O)N1CCN=C1c1ccccc1 | -1.5 | 0.6 | 0.4 | -0.6 | 0.9 | -1.1 | nt | nt
Cc1cc(N2CCOCC2)ccc1/C=C1/SC(=O)NC1=O | 15.7* | 1.1 | 1.2 | 2.0 | 5.2 | 0.2 | 8.6 | 0.3
CCCCCNC(=O)C(c1ccc(OC)cc1)n1c(=O)c(-c2cc3ccccc3[nH]2)nc2ccccc21 (configuration not stated) | 1.9 | 0.7 | nt | nt | 3.6 | 0.1 | nt | nt
CCCCC(=O)N1CCCC(c2nc(-c3cccc(OC)c3)no2)C1 (configuration not stated) | 14.9* | 1.5 | 1.6 | 3.8 | 0.9 | -1.4 | 5.6 | 0.3
c1ccc(OCc2cc(-c3ccccc3)no2)cc1 | 14.3* | 1.2 | 1.8 | 4.4 | 4.9 | -0.7 | 12.0* | 0.4
O=C(CCSc1ccccn1)Nc1ccc(Br)cc1 | 13.6* | 2.5 | 1.2 | 4.0 | 2.0 | 1.1* | 11.3* | 0.5
CSc1ccc(C2NC(=O)c3ccccc3N2)cc1 (configuration not stated) | 14.7* | -0.3 | 4.6* | 0.0 | 3.1 | -0.2 | 13.9* | 0.4
CC(C)n1c(-c2ccc(N(C)C)cc2)nc2ccccc21 | 16.4* | 3.2 | 0.7 | 4.2 | 5.8* | 0.6 | 6.9 | 0.3
CCc1ccc(NC(=O)CSc2ccccn2)cc1 | 14.3* | 1.0 | 1.8 | 5.9 | 3.0 | -1.2 | 5.7 | 0.2
O=C(Cn1cnc2ccccc2c1=O)Nc1ccc2c(c1)OCCO2 | 17.0* | 3.0 | 3.6 | 1.4 | 4.9 | 0.3 | 13.9* | 0.7
c1ccc(-c2cn3nc(-c4ccccc4)cnc3n2)cc1 | 16.8* | 3.1 | 3.8 | 6.9 | 1.6 | -0.6 | 8.0 | 0.2
CCOc1ccc2nc(NC(=O)Nc3ccccc3)sc2c1 | 14.8* | 2.3 | 4.5* | 3.8 | 2.3 | -0.7 | 16.1* | 1.0
COc1ccc(Cc2c(-c3ccc(C#N)cc3)nc3c4ccccc4ccn23)c(C)c1 | 4.9 | -1.4 | nt | nt | 1.8 | -1.2 | nt | nt
Nc1[nH]c(C(=O)c2ccccc2)c(-c2ccc(Cl)cc2)c1C(=O)c1c[nH]c2cc(F)ccc12 | 1.8 | 2.0 | nt | nt | 2.4 | 0.3 | nt | nt
Cc1c(C(=O)O)oc2c1ccc1ccccc12 | -0.3 | 0.2 | 0.6 | -1.1 | -0.7 | -1.1 | nt | nt
O=C(Nc1ccc(NC(=O)C2CCCCC2)cn1)c1ccco1 | 16.2* | 4.3* | -0.9 | 4.9 | 6.4* | 0.1 | 10.8* | 0.6
CCC(=O)NC(=S)Nc1ccc(-c2nc3ccc(C)cc3s2)cc1 | 16.7* | 1.8 | -0.2 | 5.6 | 1.1 | -0.8 | 12.7* | 0.3
COc1ccccc1NC(=O)OC1CC2CC1[C@H]1CCCCN1[C@H]2C (some centres not stated) | 0.8 | 0.9 | nt | nt | -0.1 | -0.4 | nt | nt
C/C(N)=C(/C#N)C(=O)CSc1nnc(Nc2ccccc2)s1 | 15.0* | 2.5 | 0.7 | 3.2 | 3.5 | -0.8 | 9.5 | 0.5
Clc1ccc(COn2nnc3ccccc32)c(Cl)c1 | 13.6* | 4.0* | 4.5* | 3.7 | 5.3 | 0.1 | 17.9* | 0.6
SMILES | hgDAF-12 ag | DAX1 inh-1 | DAX1 inh-2 | GAA850 FXN act | hcDAF-12 act | ssDAF12 agonist | hgDAF12 conf | LXR ag 2
CCn1cnc2cc(NC(=O)c3ccc(C)cc3)ccc21 | 13.5* | 1.6 | 1.1 | 5.3 | 2.4 | 0.5 | 10.8* | 0.4
CC(C)(C)N(Cc1cn(CC2CCCCC2)nn1)S(=O)(=O)c1ccccc1Br | 2.1 | -0.9 | nt | nt | -4.2 | -1.3 | nt | nt
Cc1ccc(/C=C/C(=O)Nc2ccccc2C(N)=O)cc1 | 18.1* | 4.4* | -1.1 | 4.2 | 4.4 | 0.3 | 15.4* | 1.1
COc1ccccc1OCc1cc(-c2ccccc2)no1 | 14.3* | 3.6* | 1.9 | 7.6 | 5.7* | -0.7 | 11.3* | 0.5
Cc1cccc(NC(=O)CSc2nccn2Cc2ccco2)c1 | 14.0* | 3.9* | 2.3 | 4.2 | 2.0 | -0.8 | 13.0* | 0.5
O=C(NCc1ccc(Cl)cc1)OCCN1C(=O)CCC12CCC(c1ccccc1)CC2 (configuration not stated) | -1.2 | -1.3 | nt | nt | -1.3 | -1.0 | nt | nt
CC[C@H](C)[C@H](NC(N)=O)C(=O)Nc1ccc(NC(C)=O)cc1 | 1.0 | 0.2 | 1.1 | -0.6 | -0.3 | -1.4 | nt | nt
Cc1cccc(C(=O)Nc2sc3c(c2C#N)CCCCC3)c1 | 14.9* | 2.2 | 2.6 | 3.9 | 3.2 | -0.4 | 16.7* | 1.0
CCOc1ccc(-c2nnc(NC3=NCCCCC3)o2)cc1 | 14.7* | 1.3 | 1.8 | 2.1 | 2.5 | 0.0 | 13.1* | 0.6
Cc1cccc(Cn2cc(COC(=O)NCCc3ccccc3)nn2)c1 | 2.1 | 0.2 | nt | nt | -1.4 | -0.9 | nt | nt
CC(=NNC(N)=S)c1ccc2cc3c(cc2c1)OCO3 | 24.8* | 2.8 | 4.0 | 1.0 | 3.9 | 0.2 | 13.4* | 0.6
N#Cc1ccc(Nc2nc(-c3ccccc3)cs2)cc1 | 18.3* | -0.6 | nt | nt | 3.6 | 0.7 | 15.9* | 0.7
Clc1ccccc1Cn1nnc(-c2cccs2)n1 | 8.0 | 0.4 | 2.3 | 3.5 | 4.3 | -0.1 | nt | nt
COc1ccc(CC2CCN(c3ncnc4sccc34)CC2)cc1 | -6.7 | nt | nt | nt | -5.4 | -2.2 | nt | nt
COc1ccc(-c2noc(C3CCCN(C(=O)NC4CCC(C)CC4)C3)n2)cc1 (configuration not stated) | 14.2* | 3.6 | nt | nt | 0.1 | -0.9 | 2.3 | 0.3
COc1ccc(OC)c(C=C2CCc3ccccc3C2=O)c1 | 14.1* | -1.3 | nt | nt | 2.3 | -0.5 | 3.3 | 0.1
COc1ccccc1NCCC(=O)OCC(=O)NC1CCCCCC1 | -2.0 | 0.2 | 0.4 | 2.1 | -0.5 | -1.2 | nt | nt
O=C(O)C(=O)/C(=C\c1ccc([N+](=O)[O-])cc1)c1ccc2ccccc2n1 | 21.6* | 2.8 | 2.0 | 3.9 | 4.9 | 0.9 | 17.9* | 0.7
CC1(C)CC(=O)C/C(=N/Nc2nc3ccccc3s2)C1 | -6.8 | -1.8 | 1.3 | -3.7 | -1.4 | -2.0 | nt | nt
O=C(Nc1nc2ncccn2c1-c1ccc(F)c(F)c1)c1ccc(F)cc1 | -1.6 | -1.3 | nt | nt | -0.7 | -1.1 | nt | nt
